An excerpt weighted towards active compounds, which were near 2.2% of everything screened.
Beta cell apopt = inhibitors of cytokine-induced beta cell apoptosis, primary screen, luminescence | hit rate 0.8% among 300,000 | AID 435005, 2010 | INS-1E cytokine-induced death, ATP luminescence, 48 h; percent of positive-control rescue, neutral wells zero | protection from apoptosis, % (concentration not given with the values);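 active = Every replicate reaches about 75%, or at least half do and their mean reaches it too, limit read from the data; inconclusive = At least half of replicates reach the limit but their mean does not; inactive = Under half of replicates reach the limit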;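 also: 0% = cytokine-treated negative control wells and 100% = positive control rescue; higher means more ATP so stronger rescue from cytokine killing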
PfHsp90 set2 = growth inhibition of PfHsp90-expressing yeast, primary screen, antimalarial PfHsp90 inhibitor project, S. cerevisiae, BacTiter-Glo luminescence, single point, set 2; BacTiter-Glo ATP, 48 h; yeast lacking PDR1 and PDR3 efflux regulators; inhibition, % at 9.4 µM; hit rate 0.32% among 310,000;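 active = every replicate shows inhibition above about 80%, whatever the replicate mean, limit read from the data; inconclusive = mean inhibition reaches the set limit but some replicate falls short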;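 also: 0% = DMSO neutral controls and 100% = 20 µM radicicol positive controls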
Calb FLC = C. albicans growth inhibition with fluconazole, primary screen, CaCi-2 strain, Alamar Blue fluorescence | C. albicans CaCi-2 (fluconazole-resistant clinical isolate) + fluconazole, 48 h | growth inhibition, % (concentration not given with the values) | hit rate 0.57% among 300,000 | AID 1979, 2009;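 active = growth inhibition above about 58% in most replicates, limit read from the data, passing the limit was not always enough; inconclusive = exactly half the replicates above a set limit; inactive = most replicates below a set limit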;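 also: all wells also contain fluconazole at 8 µg/ml as a sub-toxic cotreatment; 0% = median of DMSO wells and 100% = median of geldanamycin control wells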
Shn3 inh set2 = reduction of Shn3 3'UTR firefly luciferase signal, primary screen, Schnurri-3 inhibitor project, cell-based, Clone20 osteoblasts, set 2. Clone20 osteoblast Shn3 3'UTR firefly luciferase, 24 h. inhibition, % at 12.5 µM. hit rate 0.52% among 360,000;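 active = mean inhibition of at least 75% with every replicate also reaching 75%; inconclusive = mean inhibition at least 75% but some replicate below; inactive = mean inhibition below 75%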;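 also: 0% = median of neutral control wells and 100% = pilot-screen positive control compound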
CSC inhib = cancer stem cell viability inhibitors, primary screen, luminescence; hit rate 1.1% among 300,000; AID 2717, 2010; cancer stem cell-like cells viability; inhibition, % at 7.5 µM; in the data active = inhibition above about 75%; inconclusive = no clear call, values can overlap the other calls; tested in HMLE shEcad cells
The depositor's hits bear a star; u = inconclusive; x = not tested or not shown; ! = repeats disagree.

SMILES | Beta cell apopt | PfHsp90 set2 | Calb FLC | Shn3 inh set2 | CSC inhib
CNc1nc(Nc2ccc(C)c(Cl)c2)c2cnn(C)c2n1 | 19 | -45 | 8 | 21 | 6
c1ccc(CCNc2nc(-c3ccccn3)nc3ccccc23)cc1 | 96* | 30 | 3 | x | 43
O=C(NCC1CCCO1)C(c1cccs1)N(Cc1cccs1)C(=O)Cn1nnc(-c2cccs2)n1 (configuration not stated) | 2 | -13 | x | 13 | x
CCCN(CCC)c1nc(-c2ccccn2)nc2ccccc12 | 135* | -4 | -4 | 76 | 34
O=C(NNc1ccc(-c2csnn2)cc1)c1cc(Cl)cc(Cl)c1 | 1 | x | -25 | 17 | 87*
COc1ccc(NC(=O)CN(C)C(C)C(=O)NC(=O)NC2CCCCC2)cc1 (configuration not stated) | 1 | 1 | 3 | -3 | 5
COc1ccc(C)cc1NC(=O)NNC(=O)c1ccoc1C | -6 | 10 | -6 | -21 | x
COc1ccc(-[n+]2c(C)cc(/C=C3\Sc4ccccc4N3C)cc2C)cc1 | 116* | -28 | -6 | 88* | 56
COc1ccccc1-[n+]1c(C)cc(/C=C2\Sc3ccccc3N2C)cc1C | 110* | -26 | -9 | 78 | 68
CC(C)CCOC(=O)C[N+](C)(C)CCOC1CC2CCC1(C)C2(C)C (configuration not stated) | 32 | 1 | 103* | 69 | 0
CCN(CC)CCN(C(=O)c1ccc2c(c1)CCCC2)c1nc2c(C)cccc2s1 | 8 | 4 | 0 | 14 | 30
CCOC(=O)c1cnc(-n2cc(C)cn2)nc1Nc1ccccc1OCC | 15 | 17 | 99* | 1 | 11
Cc1ccc2c(c1)c(/C=C/c1cc[n+](C)cc1)c(C)n2C | 90* | 11 | 89* | 0 | 7
Cc1ccc2c(c1)N(CC(=O)N1CCCC1)C(=O)c1cccnc1O2 | -3 | -2 | -2 | 8 | -18
C/C(=N/NC(=O)c1cnccn1)c1ccncc1 | -5 | -27 | 16 | -6 | -8
COc1ccc(C(CNC(=O)c2cccc(S(=O)(=O)NCc3ccccc3)c2)N2CCOCC2)cc1 (configuration not stated) | 1 | 14 | -1 | 9 | x
Cc1ccc(C(=O)NNC(=O)c2cc3ccccc3cc2O)cc1 | -2 | -12 | 91* | -32 | 17
Cc1ccnc(NC(=O)C(Cc2ccccc2)NC(=O)c2ccccc2)c1 (configuration not stated) | 0 | 8 | x | 22 | x
CCOC(=O)C(=NC1CCCCC1)NNc1cccc(C(F)(F)F)c1 | -6 | 10 | 57* | -2 | 43
CC(=O)c1cccc(-c2csc3ncnc(Sc4nnnn4C)c23)c1 | x | x | x | 95* | x
O=C(CCSc1ccccn1)c1ccccc1 | -8 | -24 | -6 | -25 | 16
O=S(=O)(/C=C/c1ccccc1)NC1CCCCCCC1 | 1 | 88* | -15 | -6 | x
CCCCNC(=O)C(NC(=O)c1cccnc1)C(=O)c1ccccc1 (configuration not stated) | x | x | x | -28 | x
CCO[C@@H]1OC(C(=O)NC2CC2)=C[C@H](c2coc3ccccc3c2=O)[C@H]1CCCO | -2 | -5 | 12 | 92* | 1
Cc1cc(N2CCN(S(=O)(=O)c3ccc(Cl)c(Cl)c3)CC2)c2ccccc2n1 | 4 | 7 | 21 | 27 | x
SMILES | Beta cell apopt | PfHsp90 set2 | Calb FLC | Shn3 inh set2 | CSC inhib
CC(CN1CCOCC1)OC(=O)c1cccs1 (configuration not stated) | -1 | -9 | -2 | 7 | 2
CCC(O)C1CCN(C(=O)c2cc(COc3ccc4ncccc4c3)on2)CC1 (configuration not stated) | 106* | -7 | -6 | 88* | 0
Cc1ccc(Cl)cc1N1CCN(C(=O)CSc2nnc3n2C(C)(C)Cc2ccccc2-3)CC1 | 94* | x | 18 | 77 | 41
COCCNC(=O)CCCn1c(=O)c2cc(OC)c(OC)cc2n(CC(=O)NCCC2=CCCCC2)c1=O | -4 | -7 | 51* | -78 | -3
CCOC(=O)c1c(NC(=O)/C=C/C(=O)O)sc(C)c1-c1ccc(Cl)cc1 | 8 | -20 | 23 | -30 | 75*
O=C(N/N=C/c1cc(Br)ccc1O)c1cccc(N2CCCC2=O)c1 | 56 | -4 | 94* | 83 | 36
COc1ccc(CCN2CCCn3c2nc2c3c(=O)[nH]c(=O)n2C)cc1OC | -1 | 31 | 3 | 11 | 16
C=C(C)CSc1[nH]c(=O)cc(C)c1C#N | 4 | -4 | 86* | -10 | -14

Screening data deposited in PubChem by Broad Institute.
